Measurements taken from publication PMC12136788.
Whole data set: some 24,000 sequences, median “enrichment r” near 0.99, cut for the highest 2% near 3.7. The list is a sample of the results.

T1: UNK ZnF1-3 (human, UniProt Q9C0B0 31-174)
T1 sequence: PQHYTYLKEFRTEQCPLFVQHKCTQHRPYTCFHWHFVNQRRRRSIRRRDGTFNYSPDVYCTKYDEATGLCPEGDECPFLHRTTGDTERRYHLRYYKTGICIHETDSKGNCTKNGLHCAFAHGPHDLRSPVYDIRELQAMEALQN

B1: chr1:220276048:220276049:+_ENSG00000067704_ENST00000302637|hu_hu|hu_hu_hu_mus_True|18_88 (ssRNA)
RNA: GGGAGUUCUACAGUCCGACGAUCGCAAAUUGCCUGGUUGGCGGGAAUCGUCCAAGGCUGGGUGGUCCAAACUAAAACGCUAACAGGGGAUGAGGCAUCUGUAAGAGACUCCAACUUUGGAGAAGGCCUCAGGAGGGGGAAUCUCAACAGAGGAUUGAGCAUCA
B2: chr11:111909998:111909999:+_ENSG00000150768_ENST00000533297|hu_hu|FALSE|FALSE (ssRNA)
RNA: GGGAGUUCUACAGUCCGACGAUCACCCUUCCCUUUGGUCCAGCAGGAGUAGCUGGGCAGGGUGCUGAAGGUGUAGGAGCUAAAGGCUGGGGAGUUGGAGGAACAGCGGCCACCGGGGGUGGGGUAGGUGGUGGCACUUGUGGUCAACAGAGGAUUGAGCAUCA
B3: 91020203_91021877_1494_CDS_ENSMUSG00000030091_ENSMUST00000032179|mouse|control|control (ssRNA)
RNA: GGGAGUUCUACAGUCCGACGAUCCAUGACCCCCUUGACGGUGACUGUGGCAACCAUGGAGCUUGACGAAGACCAGCUGAAGUUCCCACUGCCCCCAUGGGCCUUUAUGGUAUACUGAUAGGCGCCUGUCUUUGGUUGCCAUGGCAACAGAGGAUUGAGCAUCA
B4: chr7:7679991:7679992:-_ENSG00000106399_ENST00000396682|hu_hu|hu_hu_hu_mus_False|88_98 (ssRNA)
RNA: GGGAGUUCUACAGUCCGACGAUCUGGGAUGAAUCUUUUCCAGCCUCCCUACGAAGCACACGGGCCGGUCGAUAUACUGUGGUAACAUGCUGGCGUUGACGCGCGCUUUGGGGAGCUGCAUUAUGUCCUCCAUGAUUCUGCCGCCAACAGAGGAUUGAGCAUCA
B5: chr8:104075188:104075189:+_ENSG00000155097_ENST00000518738|hu_hu|motif|central (ssRNA)
RNA: GGGAGUUCUACAGUCCGACGAUCCUUCCUAAACAAGGUGACAUUACACAGGUAACUGUCUUGGUCCUCUGAAAGAACAUUGCGGGACCUUGGAACUACCAUUUCGGCUAGUGUUUCAUACUGCUUAAUCCAGUCGUUGUGGUUCAACAGAGGAUUGAGCAUCA
B6: chr8:122087627:122087628:-_ENSMUSG00000034189_ENSMUST00000036049|mus_hu|FALSE|FALSE (ssRNA)
RNA: GGGAGUUCUACAGUCCGACGAUCUAGUUACAAAAUAAUACUUUUCAGUAGUCUUUCUUGAUGCACAUUUAAAAACCAGCACAACUCCUCUAGUGAAAUGGUCAAUUUCCCUUAAAAAACAACAUCUGAAAUUAUAAGACCUGACAACAGAGGAUUGAGCAUCA
B7: chr3:132387698:132387699:+_ENSG00000081307_ENST00000264991|hu_hu|FALSE|FALSE (ssRNA)
RNA: GGGAGUUCUACAGUCCGACGAUCUUGAACUUUACUUAAUCCUGCUUGAUGAGGUUGGAAGAAAAGUCUAUUCAUAUUGGCUAGUUCCACCUUGUCAUAAUCAAAGAGUAGCAACUUACCAAUGCCACAUCUUGUCAGCAUUUCCAACAGAGGAUUGAGCAUCA
B8: chr6:40197388:40197389:+_ENSMUSG00000057716_ENSMUST00000061740|mus_mus|mus_mus_mus_hu_False|18_58 (ssRNA)
RNA: GGGAGUUCUACAGUCCGACGAUCGAGACACUGGGGUGGAUUUAUUCCACCUCUGUUUGGGUGCUAGCCACUAAGACAGCUAUUUUGGGAUUCAUGGCCUUGAAUAUCAAGAGGGAAGGGACGAGAAUGGAAAGAGUCAAGAGUCAACAGAGGAUUGAGCAUCA
B9: chr11:98549071:98549072:+_ENSMUSG00000017221_ENSMUST00000017365|mus_hu|FALSE|FALSE (ssRNA)
RNA: GGGAGUUCUACAGUCCGACGAUCAUCCAGCUUGUCCAGGAACUCAUAGACCCGGGCGUGAUAAUAGUAACACUUUGCGGCUACAAGGUCUAGGGCCCGGCGGUUCUGAGUACUGAUCUUCUGCAUCAGAUCAUCAGAGAUCUUCAACAGAGGAUUGAGCAUCA
B10: chr15:103023242:103023243:-_ENSMUSG00000009575_ENSMUST00000118152|mus_mus|motif|central (ssRNA)
RNA: GGGAGUUCUACAGUCCGACGAUCAACUAGCAGCAUUGAUGAGGGGUUAAGGGAUUGGGGACAGAAACUCACCAAGGUCACGGAGUACUUCCAAACUUGGAAGUAGCUCAGUGAGGGCUAAAAAAACUUCGACUGAAGGUAUCCCAACAGAGGAUUGAGCAUCA
B11: chr7:99968543:99968544:+_ENSMUSG00000030643_ENSMUST00000032879|mus_mus|FALSE|FALSE (ssRNA)
RNA: GGGAGUUCUACAGUCCGACGAUCAAAGACCCUGAGUGAAUCUUCGGACUAGGCACGUCUUUCCCACUCCAGCGUUGCCAAUUAAAACAAUUUUGAACAGGAAAUCAUAAUCUUCCAUACUCAUUUACACAGCUGGUUUGGGAUCAACAGAGGAUUGAGCAUCA
B12: chr4:56883625:56883626:-_ENSMUSG00000055296_ENSMUST00000068792|mus_mus|FALSE|FALSE (ssRNA)
RNA: GGGAGUUCUACAGUCCGACGAUCUAUAGGCGUGCGCCACCACGCCCGGGUUUAAAAUGUGUAGACCAGGCUGGCCUCGAACUCGCGAUCCUCCUGCUUCUGCCUCCUUCAGCAAAUCCUACUGGCGUGCGCCACCACAACCAGCAACAGAGGAUUGAGCAUCA
B13: 24016654_24036560_782_3pUTR_ENSMUSG00000024277_ENSMUST00000025127|mouse|control|control (ssRNA)
RNA: GGGAGUUCUACAGUCCGACGAUCCGUUUCUAAAUCUUUGUCAGAUCUGGAUGCAGAGCCACUGGAUGAAGCCCUUUUGGCAGACGAGGGGCGAGAAGGUGUGGAUCCUGGCUUAGAUGCAGGACUUGACUUAGCCGCGCCUGCCAACAGAGGAUUGAGCAUCA
B14: chr11:77340908:77340909:-_ENSG00000074201_ENST00000525064|hu_mus|FALSE|FALSE (ssRNA)
RNA: GGGAGUUCUACAGUCCGACGAUCGUUUGGAUCCCUGGACACCGCAUGUAAACUAAUGGUGGGGUAUUCCAGUGAGAAUCCUAAUCCCGAACCAUCUAACCAGGACAGGCGGCUCUCCGCGAUGUAAAGCGUGCCGGUGCCGAGCAACAGAGGAUUGAGCAUCA
B15: chr11:115359427:115359428:-_ENSMUSG00000020737_ENSMUST00000021083|mus_hu|motif|central (ssRNA)
RNA: GGGAGUUCUACAGUCCGACGAUCUGCAGUUCACAAGCAUGGAGGAAACAGACAGAACGACAGCGUUCAGGACAGUCAGAGCGGACCCAAGACGAGGCUGGACUUGCCGCCAGGGGGAUUUCUUCUGGAUGGCACUGGGGCCGGCAACAGAGGAUUGAGCAUCA
B16: chr11:63961690:63961691:+_ENSG00000168439_ENST00000305218|hu_mus|FALSE|FALSE (ssRNA)
RNA: GGGAGUUCUACAGUCCGACGAUCUUCAUGUUUUAAACCUUCUUCAUAGGUUCGUUUGGCUUCCUCAAACCGGUUUAGGAAUUCAAGGGCUGCUGCUUUUCUUGAAUAACCCUUGCCCCAGUCAGGCUUCAGGUCAACAGUCUUCAACAGAGGAUUGAGCAUCA
B17: chr13:42873775:42873776:+_ENSG00000023516_ENST00000025301|hu_hu|FALSE|FALSE (ssRNA)
RNA: GGGAGUUCUACAGUCCGACGAUCAGAAGACGAAAAAAAUGUUUUCUGUAAAUCACUAUCUUUAUCUGAAGCAUUAGAUGACCUAUAGAAACUCCUUUGGGUCCAAGGCUCUGAAAUUGAUGUUGUGACUGAAGUUUUCACAGACAACAGAGGAUUGAGCAUCA
B18: chr9:100389865:100389866:-_ENSG00000136925_ENST00000341170|hu_mus|FALSE|FALSE (ssRNA)
RNA: GGGAGUUCUACAGUCCGACGAUCUAUCAGUGGGACAGGUUCCUUGCAGACAAGUAUCUUCCGCAAACCCUAGGCCUUUCCUGGGUCUCCCUUCACCAACUUGGCGCUGCUCCCCGCCCUCGAGCCCACGCCCCCCGGCGCGCGCAACAGAGGAUUGAGCAUCA
B19: chr9:74904954:74904955:+_ENSMUSG00000007656_ENSMUST00000169492|mus_mus|FALSE|FALSE (ssRNA)
RNA: GGGAGUUCUACAGUCCGACGAUCUCAAAAGGAAGAUACAGAAGAAAUCAAUACAACAGAGGUCCUGUUAAAUAAGAGUAACAUACAAAGCUGUAAUCAUGAGAAAGUAAAGAAAGCCAGAGCAUUAAAGCUGUAAAACUUGCUCAACAGAGGAUUGAGCAUCA
B20: chr14:73742652:73742653:-_ENSG00000133961_ENST00000557597|hu_hu|FALSE|FALSE (ssRNA)
RNA: GGGAGUUCUACAGUCCGACGAUCCCCCUUUACCUUUGGCAAGAUUACUUACAACUCAUACAACUUCUUAAUAUCUGAGAACUAUUUAAAAUAUUCUAAAUGCAUAAAAAUAAAGAUUUUGGCUUUUGAUAUAUAUAAUAUUUACAACAGAGGAUUGAGCAUCA
B21: chr11:18422405:18422406:+_ENSG00000134333_ENST00000379412|hu_hu|motif|central (ssRNA)
RNA: GGGAGUUCUACAGUCCGACGAUCCAGCUUGGAGUUUGCAGUUACAUUAUAGUCUUUGCCAGAGACAAUCUUUGGUGUUCGGAGGAAAAGGCUGCCAUGUUGGAGAUCCAUCAUCUCUCCCUUCAAUUUGUCUUCGAUGACAUCCAACAGAGGAUUGAGCAUCA
B22: chr14:89338683:89338684:+_ENSG00000165533_ENST00000346301|hu_hu|hu_hu_hu_mus_False|58_108 (ssRNA)
RNA: GGGAGUUCUACAGUCCGACGAUCGUGGUUGUUGUUGACCAGGGCCAGCCUGAAGCAUUGGUGGGCCAAGUUUGUAUCUCCUAUUCCCACAGCUAUGUGCCCCAGGUUGUACCAGACAUCAGCUGCCUCUUCUUCAUUUUCAGCCAACAGAGGAUUGAGCAUCA

Target: T1, UNK ZnF1-3
Test: nsRBNS (natural sequence RNA bind-n-seq); RBNS binding buffer (assumed for nsRBNS): 25 mM Tris pH 7.5, 150 mM KCl, 3 mM MgCl2, 0.01% Triton X-100, 500 ug/ml BSA, 20 U/ml SUPERase-In, 4 C; UNK is unkempt and MSI1 is Musashi-1; names of the RNAs are library labels; protein concentration not given here; high values mean tight binding

Compared with B1, B2 is lower in binding signal: 2.21 enrichment R for the first, 1.76 enrichment R for the second.

First: B3
Second: B4
The binding signal of the first is higher: 0.642 enrichment R for the first, 0.573 enrichment R for the second.

Going from B5 to B6, the binding signal rises from 0.508 enrichment R to 1.2 enrichment R.

Going from B7 to B8, the binding signal rises from 0.799 enrichment R to 1.36 enrichment R.

First: B9
Second: B10
The binding signal of the first is lower: 0.693 enrichment R for the first, 1.29 enrichment R for the second.

Compared with B11, B12 is lower in binding signal: 1.1 enrichment R for the first, 0.972 enrichment R for the second.

First: B13
Second: B14
The binding signal of the first is lower: 0.536 enrichment R for the first, 0.705 enrichment R for the second.

Going from B15 to B16, the binding signal falls from 1.45 enrichment R to 0.607 enrichment R.

Compared with B17, B18 is higher in binding signal: 0.809 enrichment R for the first, 1.19 enrichment R for the second.

First: B19
Second: B20
The binding signal of the first is higher: 2.34 enrichment R for the first, 1.07 enrichment R for the second.

Going from B21 to B22, the binding signal falls from 0.638 enrichment R to 0.492 enrichment R.
